Source: PubChem BioAssay
This is a sample that favours compounds with a hit; in the whole collection about 0.45% have one here.
ERG-DNA inh = inhibitors of human ERG Ets domain-DNA interaction. Potency, µM (series often up to 76.9 µM), for inactives: at the top dose FP activity, negative = inhibition, hits mostly inhibitors. hit rate 0.028% among 370,000. AID 624246. fluorescence polarization, His-ERG Ets domain / labelled DNA; active = well fitted inhibition curve with a large enough effect in the polarisation, with a control signal flat; inconclusive = small, poorly fitted or top-dose-only effect, or effect the other way, or a change in a side signal; inactive = no such curve, though single readings can be large or run the other way; the % refers to the polarisation;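 note: polarization taken with two DNA probes labelled with fluorescein and Texas red; potency is the fitted concentration of half-maximal effect; % of control where 0% means no effect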
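His-tagged ERG Ets domain (1 uM in the protein solution; 300mM KCl, 50mM Tris-HCl, 1mM EDTA, 1mM DTT, pH 7.5) received compound, then a probe mix of 5 nM fluorescein-DNA and 100nM Texas-615-DNA. Fluorescence polarization was read for both dyes.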
CBFb-RUNX1 inh = inhibitors of human CBF-beta and RUNX1 interaction; Q01196+Q13951; 230,000 tested, under 10 active; Potency, µM (titrated, usually from 59.8 µM), inactives show at the top dose activity, negative = inhibition, hits mostly inhibitors; AID 1477; AlphaScreen CBFb-His/RUNX1-biotin binding, biochemical; note: % of control where 0% means no effect
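Interaction loss through any mechanism counts as activity. Pre-formed complex of His-CBF-beta and biotin-RUNX1 (30 nM apiece) is incubated with compound 15 min, then with 50 ng nickel and 50 ng streptavidin beads for 90 min before AlphaScreen detection.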
a7 integrin act = activates integrin-mediated alleviation for muscular dystrophy; alpha7betagal myoblasts, beta-gal FDG fluorescence, 48 h; Potency, µM (titrated, usually from 38.3 µM), without a hit: at the top dose activation, actives largely listed as activators; hit rate 0.064% among 350,000;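 note: potency is the fitted concentration of half-maximal effect; 100% = response of the positive control SU9516; nearly all actives have a fitted effect of over 60% in size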
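alpha7betagal+/- myoblasts (passage 13, 250/well) treated 48 h at 37C with compounds at 1:260 dilution of DMSO stock. Lysed, then beta-galactosidase activity read as FDG fluorescence (ex 480/em 540) after 30 min, with pre-read for autofluorescence.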
GoLoco inh red = RGS12 GoLoco-Gai1 interaction inhibition; Gai1:RGS12 GoLoco peptide FP, rhodamine, 10 min; Potency, µM (top dose mostly 61.6 µM), without a hit: at the top dose activity, negative = inhibition, actives largely listed as inhibitors; hit rate 0.44% among 230,000; AID 880; active = well fitted inhibition curve with a large enough effect, not every such curve was filed as active; inactive = no such curve, though single readings can be large or run the other way; note: potency is the fitted concentration of half-maximal effect; % is set by controls: 0 for no effect and ±100 for the full control effect; nearly all actives have a fitted effect of over 30% in size
TR SRC2 fluor cs = counter-screen for TRb-SRC2 inhibitors: fluorescence interference; TRb/SRC2 Texas Red total fluorescence interference; Potency, µM (doses to about 106 µM), for inactives: at the highest dose fluorescence change, negative = quenching; hit rate 0.29% among 280,000; active = well fitted curve in either direction with a large enough effect; inconclusive = small, poorly fitted or top-dose-only effect; note: potency is the fitted concentration of half-maximal effect; % is set by controls: 0 for no effect and ±100 for the full control effect
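Human TRb ligand-binding domain at 0.6 uM with 20 nM Texas Red SRC2 peptide in Tris buffer containing 1 uM T3 and 5% DMSO, incubated with compound 5 h at ambient temperature. Total fluorescence (555/632 nm) calculated as parallel + 2 × perpendicular.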
TRb-SRC2 inh = inhibitors of human thyroid hormone receptor beta-SRC2 interaction | P10828 | TRbeta-SRC2 peptide binding, fluorescence polarization; receptor liganded with 1 µM T3 | Potency, µM (series often up to 106 µM), for the others: at the top dose activity change, negative = inhibition, hits mostly inhibitors | hit rate 0.065% among 280,000;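 note: potency is the fitted concentration of half-maximal effect; plate controls were bound peptide for no effect and peptide without receptor for full effect; nearly all actives have a fitted effect of over 50% in size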
Target sequence (P10828 whole entry, looked up): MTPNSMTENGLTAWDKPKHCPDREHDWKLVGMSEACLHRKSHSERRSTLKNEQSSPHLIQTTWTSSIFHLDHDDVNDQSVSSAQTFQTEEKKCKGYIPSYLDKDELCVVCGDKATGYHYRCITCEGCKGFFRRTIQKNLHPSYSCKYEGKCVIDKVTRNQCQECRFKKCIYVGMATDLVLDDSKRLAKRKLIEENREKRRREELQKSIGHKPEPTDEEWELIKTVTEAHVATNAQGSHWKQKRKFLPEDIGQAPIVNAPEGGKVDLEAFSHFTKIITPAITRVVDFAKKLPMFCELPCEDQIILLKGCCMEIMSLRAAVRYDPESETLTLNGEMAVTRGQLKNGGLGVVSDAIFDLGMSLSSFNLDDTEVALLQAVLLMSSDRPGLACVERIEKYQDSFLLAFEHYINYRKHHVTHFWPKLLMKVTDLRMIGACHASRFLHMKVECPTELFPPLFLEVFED
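Read-out is fluorescence polarization (555 nm excitation, 632 nm emission) of a Texas Red SRC2 coactivator peptide; loss of signal reflects blocked binding to human TRb ligand-binding domain in the presence of 1 uM T3.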
Numbers without * were called inactive; ? = inconclusive; · = no result shown; ! = a repeat was not active; [ ] = dose if it differs, or a comment. Unless noted, calls come from the whole dose curve; as a rule, active = well fitted curve in the direction sought with a large enough effect; inconclusive = small, poorly fitted or top-dose-only effect, or another doubt; inactive = no such curve, though single readings can be large; an effect the other way counts as inactive or inconclusive.

SMILES	ERG-DNA inh	CBFb-RUNX1 inh	a7 integrin act	GoLoco inh red	TR SRC2 fluor cs	TRb-SRC2 inh
N#CC1(C#N)C(c2ccccc2)OC23CCCCCC2C1(C#N)C(=N)O3 (configuration not stated)	8%	6%	-19%	-14%	-6%	2%
COc1ccc(N=Nc2[nH]c3ccc(C)cc3c2O)cc1	-5%	-19%	4%	3.2µM*	0%	-4%
[O-][n+]1onc2c1CCC(=N/O)/C2=N\Nc1ccccc1	·	?	·	14µM*	?	-6%
Cc1ccc(C(C)(C)C)c(O)c1	·	·	·	·	-6%[201 µM]	0%[201 µM]
CC(=O)/C=C/C1C(C)=CCCC1(C)C (configuration not stated)	·	·	·	·	0%[201 µM]	-1%[201 µM]
Cc1ccc2c(c1)N(CC(=O)NCc1cccc(Cl)c1)C(=O)c1cccnc1O2	-8%	·	·	·	-3%	-1%
Cn1c(=O)[nH]c(=O)n(C2CCC(O)CC2)c1=O (configuration not stated)	·	·	·	·	-5%[201 µM]	0%[201 µM]
Oc1c(C=C2N=c3ccccc3=N2)sc(=S)n1-c1ccccc1	-8%	-1%	-11%	7%	32µM*[quencher]	-14%[53 µM]
C[N+]1=C(/C=C/Nc2ccccc2Cl)C(C)(C)c2ccccc21	119%	-5%	-40%	230%	45µM*[fluorescent]	?
CC(C)c1ccc(S(=O)(=O)/N=C2/C=C(Sc3ncn[nH]3)C(=O)c3ccccc32)cc1	-2%	-4%	-59%	-40%	1%	-19%
CCOc1ccc(C=C2SC(=O)N(CCN)C2=O)cc1	·	10%	·	·	1%	-7%
N=C1SCC(=O)N1/N=C/c1ccccc1	28µM*	-6%	?	13%	-2%	-3%
CC(=O)/C(=N/Nc1ccccc1Cl)Sc1nnc(C(O)c2ccccc2)n1-c1ccccc1 (configuration not stated)	9%	-9%	3%	6%	0%	6%
Cc1cc(C)cc(Nc2cc(=O)n(C3CCCCC3)c(=O)[nH]2)c1	-1%	0%	-1%	-11%	1%	5%
CCc1cccc2c1NC1(CCCC1)CC2C (configuration not stated)	-6%	?	-1%	16%	?	28µM*
O=C(Nc1cccnc1Cl)c1ccc(=O)oc1	100%	?	-16%	3%	-2%	4%
Cc1nc2c([nH]1)C1(CCN(Cc3ccccc3)CC1)C(C#N)=C(N)O2	1%	3%	13µM*	2%	4%	-3%
Cc1cc2c(c(=O)o1)[C@@H](O)[C@H]1O[C@@H]1C2=O	·	2%[13.1 µM]	·	·	1%[11.2 µM]	1%[11.2 µM]
O=[N+]([O-])c1ccccc1/C=N\Nc1nccs1	-3%	·	-22%	·	·	·
CCC(=O)OCCc1ccccc1	·	·	·	·	-2%[201 µM]	6%[201 µM]
Cc1ccc(CNC(=O)c2cc(=O)c3cc(C)cc(C)c3o2)cc1	-11%	·	·	·	4µM*[quencher]	-14%
COc1cc(N=c2ssnc2Cl)cc(OC)c1	-5%	-11%	-30%	16µM*	-5%	1%
CN(C)S(=O)(=O)c1cccc(C(=O)Nc2ccc3c(c2)CCC3)c1	6%	·	2.8µM*	·	·	·
CC(=O)c1ccc(NC(=O)C(C)N(C)CC(=O)Nc2cccc(F)c2)cc1 (configuration not stated)	-4%	3%	16%	3%	-2%	10%
CCN1CCN(CCCNC(=O)Cn2c(-c3cccs3)cc3cc(F)ccc32)CC1	2%	·	·	·	141µM*[quencher]	?
SMILES	ERG-DNA inh	CBFb-RUNX1 inh	a7 integrin act	GoLoco inh red	TR SRC2 fluor cs	TRb-SRC2 inh
O=C(O)c1cccc(NC(=O)c2cccc(S(=O)(=O)Nc3cccc(F)c3)c2)c1	4%	·	·	·	0.32µM*[quencher]	?
CC(COCC(C)OC(=O)c1ccccc1)OC(=O)c1ccccc1 (configuration not stated)	·	·	·	·	-3%[201 µM]	-1%[201 µM]
CC(C)CCOc1ccc(N)cc1	·	-8%	·	·	-1%	-2%
O=C(O)/C=C(/C(=O)O)[C@]12CCN3CC4=CCO[C@@H]5CC(=O)N[C@@H]1C5[C@H]4C[C@H]32 (some centres not stated)	·	·	·	0%[14.2 µM]	·	·
O=C1Nc2ccccc2/C1=C/c1ccccc1F	10%	·	-58%	·	·	·
CCOC(=O)C1=C(CC)Nc2ccccc2N=C1NC(=O)c1ccc(OC)c(S(=O)(=O)N2CCCCC2C)c1 (configuration not stated)	10%	-2%	14µM*	-2%	-1%	-4%
Cc1ccc(Cl)cc1N1CCN(C(=O)c2cnc(N3CCOCC3)c3ccccc23)CC1	9%	·	·	·	71µM*[quencher]	-15%
Cc1c(Cl)sn(-c2ccc(Cl)cc2)c1=O	-6%	2%	-43%	14µM*	1%	5%
COc1ccc2c3c(cccc13)C(=O)N(O)C2=O	-14%	0%	13%	-5%	-5%	-4%
CCCCCCCC/C=C\CCCCCCCC(N)=O	·	11%	·	22µM*!	2%	-1%
O=c1c(-c2ccc(Cl)cc2)nc2cnc(N3CCNCC3)nc2n1Cc1ccc(F)cc1	·	·	·	7%	·	·
Cc1oc2c(O)c(O)ccc2c(=O)c1-c1cnn(-c2ccccc2)c1	1%	-16%	-43%	2.2µM*	-1%	-9%
CC(=O)Nc1ccc(N=Cc2c(O)c(C(=O)Nc3ccccc3)cc3ccccc23)cc1	9%	-9%	-11%	14µM*	0%	-5%
Cc1ccc(/C=C2\C(=O)Nc3ccccc32)o1	14%	0%	1%	-18%	0.11µM*[quencher]	-13%[53 µM]
O=[N+]([O-])c1ccc(S(=O)(=O)Cc2ccccc2)c2nonc12	·	·	·	-15%[14.2 µM]	·	·
Cc1ccc(CNC(=O)CSc2ncc(S(=O)(=O)c3ccc(Br)cc3)c(=O)[nH]2)cc1	4%	·	·	·	0.4µM*[quencher]	-27%[53 µM]
CC[C@H](C)[C@H](NC(=O)CNC(=O)[C@H](C)NC(=O)[C@H](C)N)C(=O)NCC(=O)N[C@H](C(=O)N[C@@H](CC(C)C)C(=O)N[C@H](C(=O)N[C@H](C(=O)O)C(C)C)[C@@H](C)O)[C@@H](C)CC	·	9%	·	·	-1%	-1%
CC1CC2(CCCCC2)Nc2ccc3ccccc3c21 (configuration not stated)	2%	-2%	-25%	22%	-3%	0%
CC(=O)OC1CCC(C(C)(C)C)CC1 (configuration not stated)	·	·	·	·	-2%[201 µM]	5%[201 µM]
Cc1cccc(NC(=S)NCc2ccc3c(c2)cc(C)n3C)c1C	28µM*	-12%	-6%	-12%	-6%	1%
COc1ccc(-c2nnc3n2N=C(c2cc(OC)ccc2OC)CS3)c(OC)c1	·	-4%	·	·	-2%	0%
Cc1ccc2c(c1)C(=O)OC2=O	·	·	·	·	2%[201 µM]	13%[201 µM]
